Measurements reported in PubChem BioAssay AID540336 (Broad Institute, 2011).
About 520 (0.16%) of roughly 330,000 compounds were called active. Many of the other results were omitted from the sample, so actives are more common in it than they were. A number with no mark means an inactive call.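 How the source made its calls: active means inhibition of at least 50% in every replicate; inconclusive means best replicate reaches 50% inhibition but some replicates fall short; inactive means the rest.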

Target: Histone acetyltransferase RTT109 (Candida albicans (strain SC5314 / ATCC MYA-2876)) (UniProt Q5AAJ8)
Sequence (Q5AAJ8 whole entry, looked up): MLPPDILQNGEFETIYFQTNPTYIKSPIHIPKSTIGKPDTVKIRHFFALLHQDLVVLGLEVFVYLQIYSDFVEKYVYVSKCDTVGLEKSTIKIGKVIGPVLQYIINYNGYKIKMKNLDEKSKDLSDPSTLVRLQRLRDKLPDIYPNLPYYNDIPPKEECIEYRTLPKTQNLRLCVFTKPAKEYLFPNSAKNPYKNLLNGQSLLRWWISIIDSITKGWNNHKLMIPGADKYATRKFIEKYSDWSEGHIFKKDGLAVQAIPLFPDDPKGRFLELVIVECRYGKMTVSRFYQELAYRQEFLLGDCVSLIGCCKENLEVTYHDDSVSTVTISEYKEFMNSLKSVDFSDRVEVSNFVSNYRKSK
Experiment: Rtt109-Vps75 histone acetyltransferase blockade – biochemical, ThioGlo CoA-SH fluorescence, plate reader, primary screen (AID 540336)
Details: purified Rtt109/Vps75, ThioGlo CoA-SH fluorescence, 4 h; at 34.9 µM; active compounds read high

Row | SMILES | inhibition
1 | COCCN(C(=O)C(C)N1C(=O)c2ccccc2C1=O)c1c(N)n(CC(C)C)c(=O)[nH]c1=O (configuration not stated) | -5.79%
2 | O=[N+]([O-])c1ccc(C=NN=Cc2ccc([N+](=O)[O-])cc2)cc1 | -12.3%
3 | CC(=O)Oc1ccc(N(C(C)=O)S(=O)(=O)c2ccc3ccccc3c2)cc1Br | 2.06%
4 | CCN(CC)S(=O)(=O)c1cccc(NC(=O)c2ccc(S(=O)(=O)N3CCCC3)cc2)c1 | -3.62%
5 | COc1cc2c(cc1OC)C1C(=O)c3cc(OS(C)(=O)=O)c(OC)cc3C1N(C)C2=O (configuration not stated) | -1.27%
6 | CC1(C)CC(CCC(=O)Nc2ccccc2Cl)C(=O)O1 (configuration not stated) | -18.6%
7 | Cc1c(CCO)sc[n+]1CC(=O)OC12CC3CC(CC(C3)C1)C2 | 2.54%
8 | CC(C)(C)OC(=O)N1CCC(C(=O)Nc2cccc(C(=O)NCCc3ccccc3)c2)CC1 | 15.4%
9 | Cc1cccc(C=CC(=O)c2ccc(Cl)cc2)c1 | -3.33%
10 | CCOC(=O)Cc1csc(NC(=O)CSc2ccc(Br)cc2)n1 | 2.14%
11 | CC(C)[C@@H](C(=O)OCC(=O)c1ccc2c(c1)NC(=O)CO2)N1C(=O)c2ccccc2C1=O | 2.17%
12 | Nc1cc2c(cc1Br)-c1ccc(F)cc1C2=O | -11.8%
13 | Nc1ccccc1SC(C[N+](=O)[O-])c1ccccc1 (configuration not stated) | 108% (active)
14 | CC(=NNC(=S)N1CCCCCC1)c1ccccn1 | 16.2%
15 | COc1cc2c(cc1O)C(SC)=NC(C)(C)C2 | 85% (active)
16 | CC(=O)OC1CCC2C3CCC4=C(CC(F)C(=O)C4)C3CCC12C (configuration not stated) | -7.91%
17 | CCOc1cc2ccccc2cc1C(=O)Nc1ccccn1 | -0.763%
18 | O=C(c1ccc2c(c1)C(=O)N(Cc1ccncc1)C2=O)N1CCN(S(=O)(=O)c2ccc(OC(F)(F)F)cc2)CC1 | 5.03%
19 | N#CCSc1nc2c(c(=O)n1Cc1ccccc1)C1(CCCC1)Cc1ccccc1-2 | 8.15%
20 | Cc1ccc(S(=O)(=O)N2CCN(C(=O)COC(=O)/C=C/c3cccc(Cl)c3)CC2)c(C)c1 | 5.03%
21 | CCn1c(SCC(=O)Nc2ccc(Br)cc2)nc2sc3c(c2c1=O)CCN(C)C3 | 51.8% (active)
22 | O=C(Nc1c(Br)cc2c(c1Br)Cc1ccccc1-2)C(F)(F)F | -19.3%
23 | CCc1c(Nc2ccccc2Cl)nc(N)[nH]c1=O | 4.46%
24 | CC1CN(Cc2ccco2)C(=S)N(c2ccccc2)C1=O (configuration not stated) | 3.62%
25 | COc1ccc(/C=C2/CCCc3ccccc3C2=O)cc1 | -1.83%
26 | Cc1cn(C2CC(O)C(CO)O2)c(=O)n(CCCc2ccccc2)c1=O (configuration not stated) | 5.62%

Row | SMILES | inhibition
27 | Cc1ccc2[nH]c(=O)c(CN(CCCN(C)C)C(=O)Nc3cccc(Cl)c3)cc2c1 | 6.58%
28 | Cc1cccc(NC(=S)N2CCC(C(=O)c3ccc(F)cc3)CC2)c1 | -3.47%
29 | CCCN(C(=O)COC(=O)CNS(=O)(=O)c1ccc(NC(C)=O)cc1)C1CCS(=O)(=O)C1 (configuration not stated) | 2.12%
30 | NC(=O)C1(Nc2ccccc2Cl)CCCC1 | -1.87%
31 | COc1cccc(/C=N/Nc2ccc(S(=O)(=O)Nc3ccccc3C(=O)O)cc2[N+](=O)[O-])c1O | 31.2%
32 | COc1ccc(CN2CC(C(=O)NCCN3CCN(c4ccccc4F)CC3)CC2=O)cc1 (configuration not stated) | -11.1%
33 | Cc1ccc(S(=O)(=O)c2cc3c(=O)n4cccc(C)c4nc3n(CCc3ccccc3)c2=N)cc1C | 0.852%
34 | COc1ccccc1C(=O)c1ccccc1C(=O)c1ccccc1 | -0.662%
35 | C=CCCC(=O)N1C[C@H]2CON(C)[C@H]2C[C@H]1c1cccc(Nc2ccccc2)c1 | 7.97%
36 | O=C(CCN1C(=O)/C(=C/c2cccs2)SC1=S)NNC(=O)c1cccc(O)c1 | 2.35%
37 | CC(=O)Oc1ccc(OC(C)=O)c2c1C1C=CC2CC1 | -1.25%
38 | O=C(Nc1ccccc1Cl)/C(Cl)=C(\Cl)S(=O)c1ccccc1 (configuration not stated) | 136% (active)
39 | C=CCNC(=O)C12CC3CC(C1)CC(C(=O)NCC=C)(C3)C2 | -14.4%
40 | CC(C(=O)NC1CCS(=O)(=O)C1)N1C(=O)/C(=C/c2ccc(Cl)cc2)SC1=S (configuration not stated) | 180% (active)
41 | CSCCC(NC(=O)COc1ccccc1)C(=O)OCc1ccc(Cl)cc1 (configuration not stated) | -1.24%
42 | O=C(O)c1ccc(NN=CC2=C(N3CCOCC3)/C(=C/c3ccccc3)CC2)cc1 | -15.5%
43 | NC(=O)C1CCN(C(=O)c2cc(S(=O)(=O)N3CCN(c4ccccc4)CC3)ccc2Cl)CC1 | -0.602%
44 | CN(C)S(=O)(=O)Oc1ccccc1C(=O)Nc1ccccc1Cl | 58.3% (active)
45 | CCOC(=O)Cc1csc(NC(=O)CSc2nc(C)cc(=O)[nH]2)n1 | 66.2% (active)
46 | CN(C)CCNC(=O)c1ccc(Cl)c2cc3ccccc3nc12 | 0.27%
47 | CCCSc1nc2sc3c(c2c(=O)n1-c1ccc(OC)cc1)CCN(C)C3 | 0.409%
48 | O=C(CCC(=O)N1CCN(S(=O)(=O)c2ccc(Cl)cc2)CC1)NCc1cccc(C(F)(F)F)c1 | -0.722%
49 | Cc1nn(-c2ncccn2)c2c1C(=O)CC(C)(C)C2Br (configuration not stated) | 8.81%
50 | CC(C=Cc1ccccc1)=NNS(=O)(=O)c1ccc([N+](=O)[O-])cc1 | -0.601%
51 | CN(C)C(CNC(=O)c1cc2ccccc2o1)c1ccccc1 (configuration not stated) | 2.45%
52 | O=c1[nH]n2c(-c3ccccc3)nc(O)c2c2ccccc12 | -9.47%
